The sample as a whole holds a higher share of hits than the screen did.
ST2 inh: inhibitors of human ST2 (IL1RL1) binding to IL-33. 2.3% of 78,000 active. inhibition, % for hits at 17 µM. AlphaLISA ST2-Fc/biotin-IL-33 interaction, 1 h; in the data active means inhibition above about 30%
Target sequence (Q01638 whole entry, looked up): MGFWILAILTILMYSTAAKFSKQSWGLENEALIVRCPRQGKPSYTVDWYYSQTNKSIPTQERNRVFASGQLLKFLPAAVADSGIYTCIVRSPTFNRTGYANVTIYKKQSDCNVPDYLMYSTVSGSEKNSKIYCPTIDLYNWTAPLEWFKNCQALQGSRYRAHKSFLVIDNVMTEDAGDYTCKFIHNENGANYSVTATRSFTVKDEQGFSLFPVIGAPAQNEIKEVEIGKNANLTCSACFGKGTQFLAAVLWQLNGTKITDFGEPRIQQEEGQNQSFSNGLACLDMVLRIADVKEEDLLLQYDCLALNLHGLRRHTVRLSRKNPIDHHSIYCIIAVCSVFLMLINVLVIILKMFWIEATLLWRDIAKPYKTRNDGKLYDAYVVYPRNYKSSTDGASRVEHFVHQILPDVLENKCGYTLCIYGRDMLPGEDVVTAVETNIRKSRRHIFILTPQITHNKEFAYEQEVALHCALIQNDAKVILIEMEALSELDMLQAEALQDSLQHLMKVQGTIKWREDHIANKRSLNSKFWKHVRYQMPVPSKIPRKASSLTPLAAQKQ
Numbers without * were called inactive; i = inactive.

SMILES	ST2 inh
CCc1nc2nc(C)[nH]n2c(=O)c1NC(=O)Nc1ccc2c(c1)OCCO2	i
O=C(CCS(=O)(=O)c1cccc2nonc12)Nc1ccccc1Cl	i
CCC(C)NC(=O)Cn1c(=O)n(CC(=O)NCc2ccco2)c(=O)c2sccc21 (stereo not drawn)	i
COc1ccc(CNC(=O)CCC2CCCN(Cc3cccc4c3OCO4)C2)c(OC)c1 (stereo not drawn)	i
COc1ccc(/C=C2\C(=O)N(c3ccc(Cl)c(C(=O)O)c3)N=C2C)cc1OC	i
Cc1cc2c(cc1[N+](=O)[O-])C(=O)c1cc3ccccc3nc1-2	36.0%*
CC(=O)N1CCc2cc(Br)cc(S(=O)(=O)CCC(=O)NC(C)C)c21	i
O=C(Cn1ccc2ccccc2c1=O)NCC(=O)N1CCN(c2cccc(Cl)c2)CC1	i
CSc1ccc(C(Nc2ccccn2)c2ccc3cccnc3c2O)cc1 (stereo not drawn)	33.0%*
Cc1ccc2ccc(C(Nc3ccccn3)c3ccc(N(C)C)cc3)c(O)c2n1 (stereo not drawn)	41.0%*
O=C1CCC(C(=O)N2CCSCC2)CN1CCN1CCOCC1 (stereo not drawn)	i
COc1ccccc1/C=C/C1=NC(=C\c2cccc(Cl)c2Cl)/C(=O)O1	i
Cc1ccc(N=C2c3cc([N+](=O)[O-])ccc3-c3ncccc32)cc1	i
O=C1NC(=O)c2cc(Nc3ccccc3)c(Nc3ccccc3)cc21	i
O=C1NC(=Nc2ccccc2)S/C1=C/c1ccccn1	i
CCCN1CCN(CCCNC(=O)c2cccn2-c2nnc(N3CCCCC3)s2)CC1	i
CS(=O)(=O)N(CC(=O)N1CCN(c2ccccc2F)CC1)c1ccccc1Br	i
Cc1ccc(S(=O)(=O)N2CN3CN(C2)CN(S(=O)(=O)c2ccc(C)cc2)C3)cc1	46.0%*
CC(C)N1CCN(CCn2cnc3c(F)cccc3c2=O)CC1	i
CC(=O)Oc1ccc(-c2nc3ccc(Cl)cc3c(=O)o2)cc1	i
Cc1c(Cl)c([N+](=O)[O-])cc([N+](=O)[O-])c1N1CCCC1	40.0%*
Cc1ccc(-n2nc3ccc(NC(=O)c4ccc5c(c4)OCCO5)cc3n2)cc1Cl	34.0%*
CC(=O)N(C1=C(N(C)C)C(=O)c2ccccc2C1=O)c1cccc(Cl)c1	31.0%*
O=C1NN(c2ccc(Cl)c(Cl)c2)C(=O)/C1=C\c1ccc(-c2cccc(C(=O)O)c2)o1	i
CSc1ccc(-c2nc(CN(C)Cc3cnc(N)nc3)c(C)o2)cc1	i
SMILES	ST2 inh
O=[N+]([O-])c1ccccc1C=Nc1ccc(S(=O)(=O)Nc2nccs2)cc1	i
CC1=NN(c2ccc(Br)cc2)C(=O)/C1=C/c1ccc(-c2ccc3c(c2)C(=O)OC3)o1	i
COCCNC(=O)CN1C(=O)/C(=C\c2cccc(Cl)c2)Sc2ccccc21	i
Cc1cc(C)c(NC(=O)c2ccc(Cl)cc2[N+](=O)[O-])c(C)c1	i
COc1cc(OC)c(NC(=O)CSc2cc(=O)n(C)c3ccccc23)cc1Cl	i
Cc1ccccc1NC(=O)c1ccc(=O)n(Cc2ccc(F)cc2)c1	i
CNC(=O)C(C)N(C)Cc1nc2ccccc2n1CC(C)C (stereo not drawn)	i
CCOC(=O)C(C)Sc1nc2c([nH]c3ccccc32)c(=O)n1-c1ccccc1 (stereo not drawn)	i
O=C(/C=C/c1ccc(-c2ccc([N+](=O)[O-])cc2Cl)o1)c1ccco1	i
O=C1OC(c2cccc([N+](=O)[O-])c2)=N/C1=C\c1cccc(I)c1	i
O=C(O)CCCC(=O)N1N=C(c2ccc(Br)cc2)CC1c1ccc(Cl)cc1 (stereo not drawn)	i
CCOC(=O)c1nn(CCc2scnc2C)c2c1CN(C(=O)c1scc3c1CCCC3)CC2	i
O=C(O)c1cc(=O)[nH]c2ccc(S(=O)(=O)N3CCCCC3)cc12	i
COc1ccc(N(C(=O)c2cccs2)C2C=CS(=O)(=O)C2)cc1 (stereo not drawn)	i
O[C@@H]1C[C@@H](c2nc(-c3ccccc3)no2)N(Cc2c[nH]c3ccccc23)C1	38.0%*
C=CCN(Cc1ccccn1)Cc1ccccc1C	i
Cc1cc(C)c(C(=O)N2CCC3(CCCN(Cc4cccnc4)C3=O)C2)o1 (stereo not drawn)	i
O=C(Nc1cccc(NC(=O)c2ccccc2F)c1)c1ccco1	i
Cc1nc(N2CCOCC2)c2c(C)c(C(=O)N3CCC4(CC3)OCCO4)sc2n1	i
CN(C)c1ccc(NC(=O)Cc2ccccc2[N+](=O)[O-])cc1	i
COc1cc(NC(=O)Nc2nc3c(s2)C[C@]2(C)CC[C@@H]4[C@H](OC(=O)[C@H]4C)[C@H]2[C@@H]3C)cc(OC)c1	i
OCCC1CN(Cc2cn[nH]c2-c2cccc(F)c2)CCN1Cc1ccsc1 (stereo not drawn)	i
Cc1cccc(N2CCC(NCCSc3ncn[nH]3)CC2)c1	i
CCN(CC)c1cc(C)c2cc(NC(=O)c3cccnc3)ccc2n1	i
COc1ccc2cc3cc(C(=O)Nc4ccc(F)cc4F)sc3nc2c1	35.0%*
SMILES	ST2 inh
Cc1cccc(C2=N/C(=C\c3ccc(C)o3)C(=O)O2)c1	53.0%*
CCOc1ccc(/C=C2\SC(=O)N(CC(=O)N3CCOCC3)C2=O)cc1OCC	i
CN(C)c1ccc(CN2CCc3ccccc3C2)cc1	31.0%*
Oc1c(C=Nc2ccc(Cl)cc2)[nH]c2ccccc12	i
CSc1cccc(NC(=O)Cc2c(C(=O)O)[nH]c3ccc(Cl)cc23)c1	i
COc1ccc(OC)c(/C=C2\N=C(c3cccs3)OC2=O)c1	i
Fc1ccccc1OCCN1CCNCC1	i
Cc1nonc1CC(=O)N1CCCC(CNC(=O)C2(c3ccc(Cl)cc3)CC2)C1 (stereo not drawn)	i
COc1ccc(-c2nnc3n2N=C(C(C)(C)C)CS3)cc1	i
CC(C)c1ccc(Oc2ncnc(N)c2[N+](=O)[O-])cc1	i
COc1ccc(CC(=O)N2CC[C@@H](CC(=O)O)[C@@H](CCN3CCN(c4cccc(C(F)(F)F)c4)CC3)C2)cc1	i
COCC(=O)Nc1cc(C(=O)N(C)CCc2cnn(C)c2)cc2nc(-c3ccccc3)n(C)c12	i
COc1ccc(N=Cc2ccc(OCc3ccccc3)cc2)cc1OC	33.0%*
CC(C)CCCC1CN(C(=O)c2c(O)ccc3ccccc23)CCO1 (stereo not drawn)	i
C=CCn1cc(CN2CCCC(c3nc4c(C)cccc4[nH]3)C2)c(C)n1 (stereo not drawn)	i
Cc1cc(C)c2ccc(CO)nc2c1O	i
Cc1cc(C)c(S(N)(=O)=O)c(C)c1	i
CCCOC(=O)C1=C(C)NC2=C(C(=O)C(C(=O)OC)C(C)C2)C1c1ccc(O)cc1 (stereo not drawn)	i
COCCCNC(=O)C1c2cc(OC)c(OC)cc2C(=O)N(C)C1c1ccc(OC)cc1 (stereo not drawn)	i
CSCCC(=O)NC1CCCN(CC2CCCCC2)C1 (stereo not drawn)	i
COc1ccc(NC2CCCN(C3CCN(c4ccccc4C)CC3)C2)cc1OC (stereo not drawn)	34.0%*
O=C(CN1C(=O)/C(=C/c2ccccc2F)Sc2ccccc21)NC1CCCC1	i
O=C(CN1CCN(Cc2ccccc2)S1(=O)=O)Nc1ccc2c(c1)OCO2	i
CC(C)N(C(=O)c1ccc(C(=O)Nc2ccccc2)cc1)C(C)C	i
Cc1nnsc1CN(C)CC(=O)NC1CCCCCCC1	i
COc1ccc(-c2noc([C@@H]3C[C@@H](O)CN3Cc3ccncc3)n2)cc1	36.0%*
CN(C)C(=O)c1ccccc1-c1cccc(Cl)c1	i

Assay outcomes (PubChem BioAssay)
